# Bioassay records: PubChem, several laboratories
# This is a sample that favours compounds with a hit; in the whole collection about 3.9% have one here.
# CCHF vOTU inh: CCHFV vOTU protease inhibition; Pep-AMC fluorescence; inhibition, % at 11.5 µM; hit rate 0.55% among 370,000; AID 651958; note: 0% = vehicle wells with enzyme and 100% = no enzyme wells
# GDH-TPI counter: inhibits GDH-TPI coupling enzymes, artifact for Mtb FBA screen; inhibition, % at 4.8 µM; hit rate 1.2% among 360,000; GDH-TPI coupled enzyme counterscreen, NADH absorbance;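 note: 0% = DMSO wells and 100% = wells lacking the enzyme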
# Vc quorum ag: quorum light induction in luxS cqsA deficient V. cholerae. V. cholerae BH1578 lux reporter, luminescence, 6 h. activation, % at 18.7 µM. hit rate 0.16% among 350,000. AID 588436; in the data active = activation mostly above about 9.7%, no sharp cut-off
# FBA Mtb inh: inhibits M. tuberculosis FBA enzyme; P9WQA3; purified M. tuberculosis FBA, fluorescence read-out; inhibition, % at 1 µM; hit rate 2.3% among 360,000; AID 588726; in the data active = inhibition above about 27%;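 note: 0% = vehicle and 100% = reference inhibitor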
# Target sequence (P9WQA3 whole entry, looked up): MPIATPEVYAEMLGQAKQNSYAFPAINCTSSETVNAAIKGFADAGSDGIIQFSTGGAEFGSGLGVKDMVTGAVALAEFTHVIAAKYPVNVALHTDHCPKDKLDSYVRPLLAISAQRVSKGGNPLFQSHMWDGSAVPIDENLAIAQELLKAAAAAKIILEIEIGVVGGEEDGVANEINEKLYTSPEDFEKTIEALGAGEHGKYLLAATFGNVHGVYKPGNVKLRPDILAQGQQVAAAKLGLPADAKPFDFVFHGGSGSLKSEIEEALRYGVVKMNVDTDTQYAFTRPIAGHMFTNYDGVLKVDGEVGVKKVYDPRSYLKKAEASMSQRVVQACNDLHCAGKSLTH
# An asterisk follows results filed as active; i = inactive; nt = not tested or not shown; + = active, no number. Cut-off read from the data, not from the text of the source, unless noted: active = inhibition above about 30%; inactive = the rest.
SMILES,CCHF vOTU inh,GDH-TPI counter,Vc quorum ag,FBA Mtb inh
Cc1ccccc1NC(=O)COC(=O)CCc1ccccc1,7,0,0,-2
COc1cc(/C=N/n2nnnc2N)ccc1OC(C)=O,-7,9,240*,4
C=CCN1C(=O)C2(c3ccccc31)C1CCCC=C1C(C#N)=C(N)C2(C#N)C#N (centres undefined),-2,31*,0,-2
CN1CC=C2C(C#N)=C(N)C(C#N)(C#N)C(CCc3ccccc3)C2C1 (centres undefined),nt,0,-1,39*
CC(C)(C)NC(=O)CN(C(=O)C1(C)CC(=O)N=C2C=CC=CN21)C1CCCC1 (centres undefined),-121,19,0,120*
COCCNC(=O)c1ccc2c3n(nc2c1)-c1ccc(C)cc1CO3,-20,27,-1,49*
COc1cc(/C=N/NC(=O)c2cccc(NC(=O)c3ccccc3C)c2)ccc1O,0,16,0,-1
O=C(CSC(=S)N1CCCC1)N/N=C/c1c(O)[nH]c(=S)[nH]c1=O,21,46*,1,6
COc1ccc(OC)c(N(CC(=O)NCc2ccccc2)S(=O)(=O)c2ccc(OC)c(OC)c2)c1,-9,4,i,1
COc1cc(F)cc(-c2ccc3c(c2)c(-c2cccs2)c(-c2cc(OC)cc(OC)c2)n3C)c1,4,22,0,2
CCn1cc(C(=O)NC(=S)Nc2cccc(O)c2)cn1,11,8,0,8
Cc1cc2c(C)c(C)c(=O)[nH]c2cc1N,-255,35*,0,+
CC(=O)Oc1ccccc1/C=C/c1ccc2ccccc2[n+]1C,-11,31*,-1,2
CNc1oc(-c2cccs2)nc1C#N,-229,23,i,+
COc1ccc(-c2ccnc3c(C#N)cnn23)cc1,-194,13,0,171*
COc1ccc(/C(O)=C2/C(=O)C(=O)N(CCN3CCOCC3)C2c2cccnc2)cc1OC (centres undefined),5,10,-1,-2
Brc1ccc(-c2nnc3sc(CN4CCC5(CC4)OCCO5)cn23)cc1,nt,-15,0,-2
CCOCCc1c(O)nc(SC)[nH]c1=O,-6,7,i,-1
O=C1NN(c2ccccc2)C(=O)/C1=C\c1cccn1-c1ccc(Cl)c([N+](=O)[O-])c1,-3,25,i,0
O=C(NCc1ccccc1F)C1CCCN(S(=O)(=O)N2CCOCC2)C1 (centres undefined),0,1,0,0
Cc1cc(N(CCCl)CCCl)ccc1C=NNC(=O)Cc1cc(=O)oc2cc(O)ccc12,-139,59*,i,169*
Cn1c(=O)c(-c2ccccc2)c(O)c2ccccc21,7,12,3,13
COc1ccc(-n2nc(C(=O)NCC(=O)N3CC(C)CC(C)C3)c3ccccc3c2=O)c(OC)c1 (centres undefined),8,-2,i,-1
COc1ccc(-c2nnc(-c3cc4c(ccc5ccccc54)oc3=O)o2)cc1,-10,-7,2,1
COc1ccc(CNC(=O)c2ccc(=O)oc2)cc1OC,21,60*,1,1
SMILES,CCHF vOTU inh,GDH-TPI counter,Vc quorum ag,FBA Mtb inh
Cc1nc2c(C(=O)Nc3ccc(N4CCCC(O)C4)cc3)snc2c(=O)[nH]1 (centres undefined),8,44*,-4,-2
Nc1ccccc1/C=C/c1ccccc1N,-301,27,i,146*
N=C1c2ccccc2CN1NC(=O)C1CC1,-16,10,i,0
Cc1cc(/C=C(\C#N)C(=O)NCc2ccco2)c(C)n1-c1cccnc1,5,31*,-1,-1
CC(c1nnc(SCC(=O)c2c(N)n(C)c(=O)n(C)c2=O)n1-c1ccc(Cl)cc1)N(C)C (centres undefined),-16,2,-1,3
Cc1nc2scc(C)n2c(=O)c1S(=O)(=O)NCCc1ccccc1,3,20,i,22
CC1CN(c2ccc([N+](=O)[O-])c3cccnc23)CC(C)N1 (centres undefined),32*,20,13,-5
COc1ccc(/C=N/Nc2cc(N(C)C)nc(N(C)C)n2)cc1,2,24,0,2
COc1cc(C(=O)OC2C[C@H]3CC[C@@H](C2)N3C)ccc1O (some centres undefined),-6,14,-6,4
Cc1ccc2c(COC(=O)C3CSC4(C)CCC(=O)N34)cc(=O)oc2c1C (centres undefined),5,0,-3,2
COc1ccc(S(=O)(=O)N(CC(=O)O)c2ccccn2)cc1,-2,5,i,22
COc1ccc(OCCN2C(=O)c3cccc(N)c3C2=O)cc1,1,10,0,-2
O=[n+]1cc(-c2ccccc2)n([O-])c2c1CCCCC2,-1,-1,0,-1
CCN(CC)c1cc(C)c2cc(NC(=O)c3ccccc3F)ccc2n1,4,0,1,2
CNc1oc(-c2cccc3ccccc23)nc1C#N,-184,13,1,+
COC(=O)C(NC(=O)Nc1ccccc1OC)C(C)C (centres undefined),5,2,i,5
COc1cccc(NC(=O)Nc2cc(C(=O)NCC3CCCO3)ccc2N2CC3CC(C2)c2cccc(=O)n2C3)c1 (centres undefined),2,-1,i,1
COc1cc(/C=N/Nc2nc3ccccc3[nH]2)ccc1O,8,50*,0,3
S=c1[nH]nc(-c2cc3c(s2)-c2ccccc2CC3)o1,-146,22,0,+
O=C(COc1ccccc1Cl)Nc1ccc2c(c1)OCO2,2,5,i,0
Nc1nccnc1C(=O)OCC(=O)C12CC3CC(CC(C3)C1)C2,-27,8,1,127*
Cc1ccc2c(c1)[C@H]1[C@H](CO2)[C@H](c2ccccc2)[C@]2(C)C(=O)N(CC3CCCO3)CC(=O)N12 (some centres undefined),5,4,-1,0
COc1cc2ccccc2cc1C(=O)Nc1ccccc1N1CCCC1,17,3,i,+
Cc1ccc(C)c2c1c1ccccc1n2C,-3,2,-1,4
COC(=O)Cc1c(C)c2cc(Cl)c(OC(=O)c3ccco3)cc2oc1=O,-200,2,nt,+
SMILES,CCHF vOTU inh,GDH-TPI counter,Vc quorum ag,FBA Mtb inh
CCOC(=O)c1[nH]c2ccc(OC)cc2c1NS(=O)(=O)c1ccc(OC)cc1OC,-8,10,0,20
COC(=O)c1nccnc1N,-123,-2,0,146*
COc1ccccc1NC(=O)C(C)n1cnc2c(oc3nc4c(cc32)CCCC4)c1=O (centres undefined),24,14,i,6
N#Cc1ccc(Oc2ccc(S(=O)(=O)N3CCCC3)cn2)cc1,-6,9,0,-1
Cc1cccn2c(=O)c3cc(C(=O)NCCc4ccccc4)c(=N)n(CCCn4ccnc4)c3nc12,-114,-4,0,129*
COc1cc(/C=N/N2C(=O)C3C4c5ccccc5C(c5ccccc54)C3C2=O)ccc1O (centres undefined),-5,34*,-1,1
Nc1c(C(=O)NCc2ccc3c(c2)OCO3)c2nc3ccccc3nc2n1CCCN1CCOCC1,-21,2,i,10
Cc1noc(C)c1C(=O)Nc1nc2ccc(S(C)(=O)=O)cc2s1,5,54*,-1,1
CC1CCCN(C(=O)c2ccc3c(c2NCCO)C(=O)c2ccccc2C3=O)C1 (centres undefined),6,1,0,-6
NC(=S)N/N=C/c1c(O)ccc2ccccc12,12,32*,-1,-3
